Measurements published in PubChem BioAssay.
Where “and” joins values, the source holds several entries; their conditions need not be identical. Equal values may be shown once. Calls of active or inactive are those of the source.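 How the source made its calls, unless noted: active means compounds whose cell count with miR-34 switched on is under 0.7 times the count with it off; inactive means the rest.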

How the values were obtained:
[1] = sensitizers of A549 cells to miR-34 induction, primary screen, imaging, A549 dox-inducible miR-34, nuclei and caspase counts (AID 1347080); settings: A549 miR-34 inducible, Hoechst nuclei count, 48 h; further: test concentration not given here
[2] = survival rescue of mitochondrial mutant cells in low glucose, primary screen, MELAS cybrids, Rieske KO mouse fibroblasts, CellTiter-Glo (AID 1508586;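 active means mean z-score across replicates of 1.96 or higher in either the MELAS or the Rieske mutant cell line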;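 further: test concentration not given here; z relative to plate mean and SD of compound and empty wells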)
[3] = viability rescue of complex I mutant cybrids, primary screen, cell-based, galactose medium, ATP luminescence (AID 1645843;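 active means z-score of at least 1.8 in each of two replicates, scored against plate mean and spread of sample wells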;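 further: positive z means more ATP and so rescue of galactose-driven cybrid death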); settings: complex I mutant cybrid cells, 72 h, stronger effect = higher value
[4] = stronger effect = lower value, cell number ratio, induced over uninduced
[5] = measured here: relative caspase fold change +Dox/-Dox
[6] = measured here: total cells with miR-34 induction, stronger effect = lower value
[7] = measured here: total cells without miR-34 induction
[8] = MELAS cybrid survival, CellTiter-Glo 48 h, stronger effect = higher value
[9] = Rieske KO mouse fibroblast survival, CellTiter-Glo 72 h

| SMILES | fold change [1, 4] | fold change [1, 5] | cell count [1, 6] | cell count [1, 7] | z-score [2, 8] | z-score [2, 9] | z-score [3] |
| --- | --- | --- | --- | --- | --- | --- | --- |
| Nc1ccc(Sc2ccc(N3C(=O)c4ccc(N)cc4C3=O)cc2)cc1 | 0.816 (inactive) | 1.86 | 8200 | 10000 | 0.874 (inactive) | 0.253 | -0.975 (inactive) |
| Cn1cc(/C=C/C(=O)N2CCc3[nH]nc(-c4ccccc4F)c3C2)cn1 | 0.865 (inactive) | 2.04 | 7720 | 8920 | -0.472 (inactive) | -0.29 | -0.48 (inactive) |
| NCC(=O)Nc1ccc(OCc2ccccc2)cc1 | 0.851 (inactive) | 0.248 | 8020 | 9430 | 1.42 (inactive) | -0.396 | -1.35 (inactive) |
| Cc1nsc(NC(=O)NC2CCc3ccccc3C2)n1 (configuration not stated) | 0.899 (inactive) | 1 | 3190 | 3550 | -0.269 (inactive) | -0.339 | 1.48 (inactive) |
| O=C(O)c1cnn(-c2ccccc2)c1 | 0.883 (inactive) | 0.82 | 8690 | 9840 | -0.738 (inactive) | 0.631 | 1.16 (inactive) |
| CCCN1CCCCC1C(=O)Nc1c(C)cccc1C (configuration not stated) | 0.891 (inactive) and 0.942 (inactive) | 1.17 and 1.76 | 9320 and 9310 | 10500 and 9880 | 0.0955 (inactive) | -0.512 | 0.57 (inactive) |
| Cc1nc(CCNC(=O)Nc2nnc(-c3cccs3)s2)sc1C | 0.877 (inactive) | 1.44 | 7610 | 8680 | -0.443 (inactive) | -0.248 | 0.645 (inactive) |
| O=C1CN(c2ccc(C(F)(F)F)cn2)CCN1Cc1ccc2c(c1)OCO2 | 0.887 (inactive) | 1.52 | 8410 | 9480 | 0.169 (inactive) | -0.106 | 2.96 (active) |
| CC1OC(OCC2OC(Oc3c(-c4ccc(O)c(O)c4)oc4cc(O)cc(O)c4c3=O)C(O)C(O)C2O)C(O)C(O)C1O (configuration not stated) | 0.944 (inactive) and 0.91 (inactive) | 1.42 and 0.851 | 10400 and 8400 | 11000 and 9230 | -0.328 (inactive) | -0.0914 | 0.225 (inactive) |
| O=C(CC1=CCCCC1)NCc1ccon1 | 0.939 (inactive) | 1.22 | 9490 | 10100 | 0.26 (inactive) | -0.5 | -0.49 (inactive) |
| CCC(C)(C)c1nnc(NC(=O)NCc2ccco2)s1 | 0.9 (inactive) | 1.07 | 8900 | 9890 | 0.377 (inactive) | -0.396 | 3.32 (active) |
| NC(N)=NCC(=O)O | 0.926 (inactive) | 0.467 | 8690 | 9380 | 0.863 (inactive) | 0.0822 | 0.15 (inactive) |
| O=C(c1cccc(=O)[nH]1)N(Cc1cccnc1)Cc1ccc2c(c1)OCO2 | 0.964 (inactive) | 1.96 | 9470 | 9830 | -0.318 (inactive) | 0.234 | -0.17 (inactive) |
| COc1cccc(Cc2noc(-c3nccc4ccccc34)n2)c1 | 0.933 (inactive) | 1.27 | 8090 | 8670 | 0.324 (inactive) | -0.0974 | -0.1 (inactive) |
| CCOC(=O)c1cc2ccc(O)cc2oc1=O | 0.98 (inactive) | 0.374 | 10300 | 10500 | 0.534 (inactive) | -0.345 | 0.595 (inactive) |
| Cc1nn(C)cc1-c1ccnc(N2CCCN(c3ccccc3)CC2)n1 | 0.823 (inactive) | 0.527 | 5610 | 6820 | -1.06 | 3.98 | 2.46 (active) |
| O=c1cc(-c2cccnc2)nc(-c2ccc(CN3CCCC(CO)C3)cc2)[nH]1 (configuration not stated) | 0.899 (inactive) | 2.12 | 7730 | 8590 | -0.0299 (inactive) | -0.608 | -0.56 (inactive) |
| c1nc(N2CCOCC2)c2[nH]cnc2n1 | 0.913 (inactive) | 0.416 | 8460 | 9270 | -0.198 (inactive) | -0.176 | 1.15 (inactive) |
| NCC1OC(OC2C(CO)OC(OC3C(O)C(N)CC(N)C3OC3OC(CO)C(O)C(O)C3N)C2O)C(N)C(O)C1O (configuration not stated) | 0.908 (inactive) | 0.282 | 9400 | 10400 | 0.577 (inactive) | -0.435 | 0.725 (inactive) |
| NC(=O)c1ccccc1-c1cccc2ccccc12 | 0.84 (inactive) | 1.62 | 7950 | 9470 | -0.37 (inactive) | 0.135 | -0.38 (inactive) |
| CC(=O)N1CCCC(Cn2cnc3scc(-c4cc(C)ccc4C)c3c2=O)C1 (configuration not stated) | 0.917 (inactive) | 1.14 | 8240 | 8990 | -0.328 (inactive) | -0.378 | 0.155 (inactive) |
| O=c1ccn2c(n1)OC1C(O)C(CO)OC12 (configuration not stated) | 0.869 (inactive) | 0.596 | 8620 | 9930 | 0.627 (inactive) | -0.112 | 0.87 (inactive) |
| Cc1nn(C)cc1-c1ccnc(NCc2nc(Cc3ccccc3)no2)n1 | 0.883 (inactive) | 1.22 | 8680 | 9840 | -0.288 (inactive) | -0.167 | -0.52 (inactive) |
| Cc1sc2ncnc(-c3cccc4cccnc34)c2c1C | 0.871 (inactive) | 1.66 | 8110 | 9310 | -0.544 (inactive) | -0.845 | 0.64 (inactive) |
| CC[C@H](C)[C@H](NC(=O)c1nc2ccccc2c(=O)[nH]1)C(=O)OC | 0.844 (inactive) | 2.34 | 7550 | 8940 | 0.166 (inactive) | -0.367 | -0.31 (inactive) |
| O=C(Cc1noc2ccccc12)NCCOc1cccnc1 | 0.924 (inactive) | 1.95 | 9890 | 10700 | -0.132 (inactive) | -0.425 | -0.56 (inactive) |
